Source: PubChem BioAssay (several laboratories)
Shown are actives, neighbours in structure and some others; about 5.2% of the full set was active somewhere.
SMARCA2 act: increases SMARCA2 function in MMTV reporter cells; MG213 cells, MMTV-luciferase reporter, dexamethasone, overnight; AID 652017; activation, % at 9.1 µM; 370,000 tested, 1% active; in the data active = activation above about 7.8%;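 also: 0% = vehicle wells and 100% = reference activator wells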
esBAF inh: inhibitors of esBAF chromatin remodeling in mouse ES cells. Bmi1-luciferase knock-in reporter, 24 h; 100% = twice the neutral-well signal. reporter increase, % at 12.5 µM. 350,000 tested, 2% active. AID 602393; in the data active = activation above about 40%;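 also: 0% = median of the plate's neutral control wells and 100% = double that signal; a rise in the Bmi1 reporter signal indicates esBAF inhibition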
NadD block: NadD (S. aureus) enzyme inhibition; purified NadD enzyme, colorimetric absorbance read-out; inhibition, % at 20 µM; 360,000 tested, 0.78% active; AID 602399; in the data active = inhibition above about 26%
Vif imaging: inhibitors of HIV Vif; HEK293T cells, Vif self-association by quenched fluorescence, imaging, 24 h; inhibition, % at 7.49 µM; 340,000 tested, 0.35% active; AID 602346; in the data active = inhibition above about 50%, passing the limit was not always enough
SKN-1 inh: blocks SKN-1 activity in C. elegans; C. elegans VP596 Pgst-4::GFP/RFP ratio, acrylamide-induced, 24 h; inhibition, % at 21.8 µM; 360,000 tested, 0.49% active; AID 624304;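 active = interference check ratio from 0.5 to 1.5 plus GFP to RFP signal ratio inhibition reaching or exceeding a fixed threshold, cut at about 30% in these data, passing the limit was not always enough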
NR3A LBD binder: modulators (binders) of human NR3A ligand-binding domain; NR3A LBD differential scanning fluorimetry, Tm shift; 0% = protein alone, 100% = glycine-bound protein; Tm shift relative to glycine control, % at 25 µM; 340,000 tested, 2.5% active; AID 1259313;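 active = melting temperature shift of at least 10% of the positive control shift, at one fixed dose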
SMARCA2 conf: confirmation of SMARCA2 (BRM) function activators. MG213 cells, MMTV-luciferase with dexamethasone, luminescence, overnight; MG213 cells expressing E1A, Rb sequestered; DMSO wells 0%, reference activator 100%. 3,500 tested, 30% active. activation, % at 9.1 µM. shares compounds with SMARCA2 act. AID 652260;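 active = activation above its plate's cutoff, the mean activation of tested wells plus 3 SD, cut at about 7.9% in these data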
VP16 Luc act: GAL4-VP16 reporter activation counter-screen; shares compounds with SMARCA2 act; HEK293 GAL4-VP16 pG5luc reporter, luciferase luminescence; scaled: DMSO wells 0%, SAHA wells 100%; activation, % at 9.1 µM; 3,500 tested, 41% active; AID 686939;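 active = activation above the solvent-only control well mean plus 3 SD, averaged across control plates, cut at about 5.2% in these data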
* = called active by the depositor; u = inconclusive; x = no result given.

SMILES	SMARCA2 act	esBAF inh	NadD block	Vif imaging	SKN-1 inh	NR3A LBD binder	SMARCA2 conf	VP16 Luc act
O=C(CNc1ccc(Br)cc1)c1ccc(Br)s1	9.3*	58*	4	7	8	-4	10*	3
C[C@H](CO)N1C[C@H](C)[C@@H](CN(C)C(=O)c2ccncc2)Oc2ncc(C#C[C@@H](C)O)cc2C1=O	x	-6	x	x	x	x	x	x
Cc1cc(C)cc(NC(=O)/C=C/c2ccc([N+](=O)[O-])s2)c1	8.8*	x	-4	96*	4	-7	4	0
O=C(Nc1nccs1)c1c(O)c2c([nH]c1=O)CCCC2	4	u	-3	-5	7	1	x	x
CCC(=O)N1[C@@H]2Cn3c(ccc(-c4ccccc4F)c3=O)[C@H]1[C@@H](C(=O)NC1CCC1)[C@@H]2CO	x	-1	x	x	x	x	x	x
O=S(=O)(Nc1ccc(O)c(Sc2nc3ccccc3s2)c1)c1ccc(F)cc1	-1	x	1	-4	18	9	x	x
COCc1c(C(=O)OCC(=O)N2c3ccccc3CC2C)oc2ccccc12 (centres undefined)	-2	-1	-4	-11	-15	0	x	x
C[C@@H]1CN([C@@H](C)CO)C(=O)Cc2cc(NC(=O)Nc3ccccc3)ccc2O[C@H]1CN(C)C(=O)Nc1ccccc1	x	-6	x	x	x	x	x	x
CCOc1ccccc1Nc1cc2n(c(=O)n1)CCc1cc(OC)c(OC)cc1-2	12*	-9	1	-11	8	-1	8.8*	7.8*
O=[N+]([O-])c1ccc(NN=C(Oc2ccccc2)c2ccc([N+](=O)[O-])cc2)cc1	-3	-5	10	14	-3	x	x	x
CC(C)NC(=O)Nc1ccc2c(c1)C(=O)N([C@@H](C)CO)C[C@H](C)[C@@H](CN(C)CC1CCCCC1)OCCCC[C@@H](C)O2	x	4	x	x	x	x	x	x
O=C(N[C@H]1CC[C@@H](CC(=O)N2CCCCC2)O[C@H]1CO)c1ccc2c(c1)OCO2	x	-3	x	x	x	x	x	x
Cc1ccc2nc3c(cc(C(=O)NCc4ccco4)c(=N)n3C3CCCC3)c(=O)n2c1	9.1*	x	-7	-1	11	x	15*	3
O=C(CNC(=O)c1ccccc1F)NNC(=O)c1ccccc1O	0	3	-3	15	14	-3	x	x
Cc1ccc(NC(=O)c2ccc(OCc3c(C)noc3C)cc2)cc1C	-2	36	-10	-18	-2	-5	x	x
COCC1CCN(C(=O)C2CCC(=O)N(Cc3ccc(Cl)cc3)C2)CC1 (centres undefined)	8.3*	1	-2	16	1	1	-1	0
Cc1ccc(C)c(SCC(=O)NNC(=O)c2ccccc2)c1	-3	-2	-7	-8	8	1	x	x
O=C1CCc2cc(Br)ccc2O1	8.7*	-6	-2	-8	11	-1	-2	1
O=C(/C=C/c1ccc([N+](=O)[O-])cc1)NCCc1ccccc1	-2	x	-2	0	0	0	x	x
COc1ccc(NC(=O)N(C)C[C@@H]2Oc3c(NC(=O)C4CC4)cccc3C(=O)N([C@H](C)CO)C[C@H]2C)cc1	x	-4	x	x	x	x	x	x
CCNC(=O)C[C@@H]1CC[C@H]2[C@@H](COC[C@H](O)CN2C(=O)C2CCOCC2)O1	x	-4	x	x	x	x	x	x
COc1ccc(-c2cnc3c(NC=O)cc(-c4ccccc4)cn23)cc1OC	14*	-39	2	x	3	x	10*	6.1*
O=C(NCCSc1ccccc1)c1ccccc1Cl	8.7*	x	-3	-5	6	0	8.7*	8.8*
COc1ccc(Cc2c(-c3cccc(Br)c3)nc3ccc(Br)cn23)c(C)c1	7	34	19	x	20	x	x	x
CO[C@@H]1CN(C)C(=O)c2cc(NS(=O)(=O)c3cn(C)cn3)ccc2OC[C@@H](C)N(C)C[C@H]1C	x	5	x	x	x	x	x	x
SMILES	SMARCA2 act	esBAF inh	NadD block	Vif imaging	SKN-1 inh	NR3A LBD binder	SMARCA2 conf	VP16 Luc act
Cc1cccc(NC(=O)Nc2ccc(S(N)(=O)=O)cc2)c1	-1	x	3	8	-7	5	x	x
Cc1ccc(C(=O)CSc2nc(C)cc(=O)[nH]2)cc1	8.2*	-1	2	4	15	-3	-2	0
C=CCn1c(O)c(C2=c3ccccc3=NC2=O)sc1=Nc1ccc(O)cc1	9.6*	1	12	1	8	-1	-2	-1
N#C/C(=N\Nc1ccccc1)C(N)=S	-3	x	0	2	-5	1	x	x
O=C(C[C@@H]1C=C[C@H](NC(=O)C2CC2)[C@H](CO)O1)Nc1nccs1	x	2	x	x	x	x	x	x
Cc1nc(NC(=O)Nc2ccc(Cl)cc2)sc1C	8.6*	58*	1	-5	-5	12*	3	10*
Cc1ccc(/C=C/C(=O)NC2CCCCCCC2)o1	8.0*	x	6	0	-5	-2	20*	4
CN(C(=O)c1ccco1)c1nc(-c2ccc(F)cc2)cs1	9.3*	27	9	20	14	0	8.0*	7.6*
C[C@H](NC(=O)[C@@H]1[C@@H](CO)[C@@H]2Cn3c(ccc(-c4ccncc4)c3=O)[C@@H]2N1C)c1ccccc1	x	-2	x	x	x	x	x	x
Cc1cc(NC(=O)CSc2nc3c(sc4ccccc43)c(=O)n2CCCN2CCOCC2)n[nH]1	20*	13	4	94*	17	1	36*	-1
COc1cccc(NC(=O)c2ccc(NC(C)=O)cc2)c1	-2	25	-3	17	-8	2	x	x
CSc1ccc(-c2cc(=O)c3ccccc3o2)cc1	12*	40	-1	-9	47*	-1	6	12*
C[C@H](CO)N1C[C@H](C)[C@H](CN(C)Cc2cccc(C(F)(F)F)c2)OCc2cn(nn2)CCCC1=O	x	-1	x	x	x	x	x	x
Cc1ccc2nc(-c3ccc(NC(=S)NC4CC(C)(C)NC(C)(C)C4)cc3)sc2c1	13*	37	13	-1	84*	-7	-8	16*
CCCCc1cc(=O)oc2c(CN(CC)CC)c(O)c(Cl)cc12	2	3	-2	-1	3	0	x	x
CCS(=O)(=O)N[C@@H]1CC[C@@H](CC(=O)Nc2ccc(-c3ccccc3)cc2)O[C@@H]1CO	x	-4	x	x	x	x	x	x
